Only some compounds are listed: those with a hit (about 3.1% of all), similar ones and a draw of the others.
eLon inh = inhibits E. coli Lon protease. P0A9M0. purified E. coli Lon protease, fluorescence polarization. inhibition, % at 7.94 µM. hit rate 0.42% among 360,000; in the data active = inhibition above about 13%, passing the limit was not always enough;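 also: 0% = enzyme with probe and DMSO and 100% = no enzyme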
pPAFAH FP inh = pPAFAH (human) enzyme inhibition; Q13093; recombinant pPAFAH, FP-rhodamine probe fluorescence polarization; inhibition, % at 3.39 µM; hit rate 1.5% among 330,000;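 active = inhibition above the mean inhibition across the screen plus 3 SD, cut at about 25% in these data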;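 also: inhibitors block binding of the rhodamine activity-based probe so polarization drops; 0% = enzyme with DMSO and 100% = wells lacking pPAFAH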
PAFAH1B3 inh = PAFAH1B3 (human) inhibition | Q15102 | recombinant PAFAH1B3, FP-rhodamine probe, fluorescence polarization | hit rate 0.28% among 340,000 | inhibition, % at 3.39 µM;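 active = inhibition above the screen-wide average of all tested compounds plus 3 SD, cut at about 25% in these data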;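 also: 0% = enzyme with DMSO only and 100% = wells lacking PAFAH1B3 protein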
Target sequence (Q15102 whole entry, looked up): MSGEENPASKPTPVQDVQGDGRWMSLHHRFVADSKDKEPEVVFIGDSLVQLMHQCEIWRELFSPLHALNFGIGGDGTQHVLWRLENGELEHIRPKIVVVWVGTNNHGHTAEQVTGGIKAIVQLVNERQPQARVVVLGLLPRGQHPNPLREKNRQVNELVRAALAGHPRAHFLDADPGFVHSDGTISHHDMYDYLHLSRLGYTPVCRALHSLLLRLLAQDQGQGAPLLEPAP
PAFAH2 FP inh = PAFAH2 (human) inhibition | recombinant PAFAH2, FP-rhodamine activity probe, fluorescence polarization | inhibition, % at 3.39 µM | hit rate 0.99% among 340,000 | AID 492956;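 active = inhibition above the mean over all tested compounds plus 3 SD, cut at about 30% in these data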;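 also: inhibitors block probe labeling of enzyme so polarization drops; 0% = enzyme with DMSO and 100% = wells lacking PAFAH2 protein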
PAFAH1B2 inh = PAFAH1B2 (human) inhibition. P68402. recombinant PAFAH1B2, FP-rhodamine activity probe, fluorescence polarization. inhibition, % at 3.39 µM. hit rate 1.2% among 340,000. AID 492953;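 active = inhibition above the mean of all tested compounds plus 3 SD, cut at about 24% in these data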;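 also: 0% = enzyme with DMSO and 100% = wells lacking PAFAH1B2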
Target sequence (P68402 whole entry, looked up): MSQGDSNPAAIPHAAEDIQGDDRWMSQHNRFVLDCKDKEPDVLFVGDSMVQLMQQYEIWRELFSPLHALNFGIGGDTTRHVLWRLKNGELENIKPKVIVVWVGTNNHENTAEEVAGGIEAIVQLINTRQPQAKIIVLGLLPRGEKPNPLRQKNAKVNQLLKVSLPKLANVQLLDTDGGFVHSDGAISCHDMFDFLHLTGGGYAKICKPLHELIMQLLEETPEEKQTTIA
Rin1 Abl inh = blocks binding of human Rin1 to Abl | TR-FRET Rin1/Abl binding, biochemical | P00519+Q13671 | AID 588664 | hit rate 0.4% among 360,000 | inhibition, % at 7.35 µM; in the data active = inhibition above about 5%, passing the limit was not always enough
PAFAH1B3 confirm = confirmation of human PAFAH1B3 inhibitors. shares compounds with PAFAH1B3 inh. inhibition, % at 3.39 µM. AID 493032. recombinant PAFAH1B3, FP-Rh activity-based probe, fluorescence polarization. hit rate 30% among 390;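 active = average inhibition over triplicate runs above the hit cutoff set in the earlier primary screen, cut at about 25% in these data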;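 also: 0% = enzyme with DMSO and 100% = wells lacking PAFAH1B3 protein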
Rin1-Abl confirm = confirmation of inhibitors of human Rin1-Abl interaction; shares compounds with Rin1 Abl inh; TR-FRET Rin1-Abl binding, purified proteins; inhibition, % at 7.35 µM; hit rate 49% among 1,300
GFP quencher = counter-screen for Rin1-Abl inhibitors: GFP fluorescence quenchers. shares compounds with Rin1 Abl inh. inhibitors/quenchers counterscreen. inhibition, % at 6.75 µM. hit rate 8.5% among 1,300. AID 602125;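 also: ABL1-eGFP fusion protein alone without its partner RIN1-SBP; 0% = protein with vehicle and 100% = wells lacking protein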
GFP quench dose = GFP fluorescence interference dose response; shares compounds with Rin1 Abl inh; GFP fluorescence interference/quenching counterscreen; IC50, µM; 230 tested, under 10 active; AID 602182; call rule not given here;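 also: ABL1-eGFP fusion protein alone without its RIN1 binding partner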
E coli Lon conf = confirmation of E. coli Lon protease inhibitors; inhibition, % at 7.94 µM; hit rate 31% among 1,400; purified E. coli Lon, fluorescence polarization; shares compounds with eLon inh; in the data active = inhibition above about 16%;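 also: 0% = enzyme with probe and DMSO and 100% = no enzyme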
The depositor's hits bear a star; nt = not tested or not shown. Rule as the data show it, unless noted: active = inhibition above about 6.5%; inactive = the rest.

SMILES	eLon inh	pPAFAH FP inh	PAFAH1B3 inh	PAFAH2 FP inh	PAFAH1B2 inh	Rin1 Abl inh	PAFAH1B3 confirm	others
O=C(NCCc1ccc(C(F)(F)F)cc1)C1CCC(=O)N(CCc2cccc(F)c2)C1 (configuration not stated)	3	2	1	0	11	0	nt
COc1ccc(/C=N/NC(=O)c2cc(O)c(O)c(O)c2)cc1Cn1cc([N+](=O)[O-])cn1	1	nt	39*	15	7	29*	8	Rin1-Abl confirm=29*;GFP quencher=11*
O=S(=O)(Cc1ccccc1)CS(=O)(=O)Cc1ccccc1	3	nt	0	2	0	8	nt
CC1(c2nnc(-c3ccncc3)o2)CC(c2ccc(F)cc2)=NO1 (configuration not stated)	2	0	26*	-32	6	43*	10	Rin1-Abl confirm=42*;GFP quencher=-1;GFP quench dose=>68
O=C1c2cccc3c([N+](=O)[O-])ccc(c23)C(=O)N1c1ccccn1	27*	10	29*	6	13	-6	39*	E coli Lon conf=20*
CCN(c1ccc(NC(=O)COC(=O)/C=C/c2ccco2)cc1)C(C)C	8	10	15	23	6	-5	nt
CCCN1CCCc2cc(CN)ccc21	38*	21	30*	10	1	1	16	E coli Lon conf=47*
c1ccc(C(c2ccccn2)c2ccccn2)cc1	-11	11	6	-5	1	6.5*	nt	Rin1-Abl confirm=7.3*;GFP quencher=1
CCc1nc2c(OCc3ccccc3C(=O)OC)cccn2c1N(C)C(=O)CC(C)C	1	nt	nt	nt	nt	5	nt
CCOC(=O)c1c(C)[nH]c(C)c1C(=O)COC(=O)c1ccc([N+](=O)[O-])s1	-10	18	45*	17	18	1	14
COc1ccc(C2=NO[C@@](CC(=O)O)(C(=O)Nc3ccc4c(c3)OCCO4)C2)cc1	-3	2	2	-6	5	-1	nt
O=C(Nn1cnc2ccccc2c1=O)c1ccc(Br)cc1	-1	-4	11	0	3	13*	nt	Rin1-Abl confirm=-1;GFP quencher=-1
COc1cc2nc(NC(=O)c3ccc(F)cc3Cl)sc(=O)c2cc1OC	-1	3	5	1	1	-4	nt
COc1ccccc1N(/N=C1\Sc2ccccc2C1=O)C(C)=O	-4	11	51*	4	10	-3	54*
CCCS(=O)(=O)NC(=O)C1(C)CCCN(C(=O)c2c(F)ccc(C)c2F)C1 (configuration not stated)	-7	nt	nt	nt	nt	-1	nt
Cc1ccc(C(C)C)c(OCc2ccc(C(=O)N/N=C/c3ccc(O)cc3O)cc2)c1	-10	14	42*	-1	23	0	26*
NC(=O)c1ccc(NC(=O)CSc2nnc(-c3cccnc3)n2Cc2ccco2)cc1	-11	3	10	-12	-4	1	nt
CCN(CC)c1ccc(S(=O)(=O)N2CCOCC2)cc1NC(=O)C1CC1	0	-2	-4	9	0	9.4*	nt	Rin1-Abl confirm=-2;GFP quencher=-1
CC(C(=O)N(C)C1CCS(=O)(=O)C1)N1C(=O)/C(=C/c2ccc(F)cc2)SC1=S (configuration not stated)	-2	-6	1	5	3	-5	nt
O=C(CSc1ccccc1F)NCC(c1ccco1)N1CCCCC1 (configuration not stated)	2	nt	nt	nt	nt	3	nt
CC(C)CSc1nc2c(c(=O)[nH]c(=O)n2C)n1CCc1ccccc1	-6	5	1	-3	4	0	nt
CCCC#Cc1ccc2c(c1)O[C@H](CN(C)C(=O)CC1CC1)[C@H](C)CN([C@@H](C)CO)S2(=O)=O	-9	nt	nt	nt	nt	-2	nt
O=C(NN=c1c(=O)c2ccccc2c1=O)c1ccccc1	-2	-1	38*	3	2	23*	32*	Rin1-Abl confirm=29*;GFP quencher=0;GFP quench dose=>68
